Laboratory results taken from the supplement of paper PMC4022240.
± gives the standard deviation.

T1: HaloTag-ATRX ADD domain (163-292)
T1 chain: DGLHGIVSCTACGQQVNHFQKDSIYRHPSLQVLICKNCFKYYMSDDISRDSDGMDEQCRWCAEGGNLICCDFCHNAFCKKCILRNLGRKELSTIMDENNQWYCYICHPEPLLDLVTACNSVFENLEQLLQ

B1: Unmod H1 variant V K K K A R K S A G A A K (peptide)
chain: VKKKARKSAGAAK
B2: Unmod H1 variant K P K K A T G A A T P K K (peptide)
chain: KPKKATGAATPKK
B3: Unmod H1 variant A K K P A G A A K K P K K (peptide)
chain: AKKPAGAAKKPKK
B4: Unmod H1 variant P K K A K K P A A A A G A (peptide)
chain: PKKAKKPAAAAGA
B5: Unmod H1 variant A L A A A G Y D V E K N N (peptide)
chain: ALAAAGYDVEKNN
B6: Unmod H1 variant K A A S G E A K P K A K K (peptide)
chain: KAASGEAKPKAKK
B7: Unmod H1 variant G V S L A A L K K A L A A (peptide)
chain: GVSLAALKKALAA
B8: Unmod H1 variant T L V Q T K G T G A S G S (peptide)
chain: TLVQTKGTGASGS
B9: Unmod H1 variant K A K K A G A A K A K K P (peptide)
chain: KAKKAGAAKAKKP
B10: Unmod H1 variant P P V S E L I T K A V A A (peptide)
chain: PPVSELITKAVAA
B11: Unmod H1 variant T K P K T A K P K K A A P (peptide)
chain: TKPKTAKPKKAAP
B12: Unmod H1 variant S E T A P A A P A A P A P (peptide)
chain: SETAPAAPAAPAP
B13: Unmod H1 variant A P A P A E K T P V K K K (peptide)
chain: APAPAEKTPVKKK
B14: Unmod H1 variant T P K K S A K K T P K K A (peptide)
chain: TPKKSAKKTPKKA
B15: Unmod H1 variant K T A K P K K A A P K K K (peptide)
chain: KTAKPKKAAPKKK
B16: Unmod H1 variant K P K A A K A R V T K P K (peptide)
chain: KPKAAKARVTKPK
B17: Unmod H1 variant A S G S F K L N K K A A S (peptide)
chain: ASGSFKLNKKAAS
B18: Unmod H1 variant A V A A S K E R S G V S L (peptide)
chain: AVAASKERSGVSL
B19: Unmod H1 variant G A A K R K A S G P P V S (peptide)
chain: GAAKRKASGPPVS
B20: Unmod H1 variant E K N N S R I K L G L K S (peptide)
chain: EKNNSRIKLGLKS

Assays:
Assay in all cases: peptide microarray binding signal (635 nm), min-max normalized on array (fraction of array maximum); higher = stronger binding
Settings in all cases: peptide region: Unmod H1 variant
[1] = molecular target: T1, HaloTag-ATRX ADD domain (163-292)
In short: (§1)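 For each library, binding signal was taken as the triplicate-spot mean intensity and then min-max scaled. Spots of histone 13-mer peptide–cellulose conjugates on nitrocellulose, printed in triplicate with a Cy3 tracer, were probed for 1 h at 4°C with either biotin-labelled HaloTag reader fusions (10 nM to 1 μM) and streptavidin-Alexa Fluor 647 or rabbit histone antibodies (1:10,000 to 1:2,000) and anti-rabbit Alexa 647. Readout at 635 nm came from an Axon GenePix 4000B.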

[2] = molecular target: HaloTag-ING2 PHD (mouse Ing2 200-280)
In short: as §1

[3] = molecular target: anti-H3K4me3 antibody ab8580
In short: as §1

[4] = molecular target: anti-H3K9me3 antibody ab8898
In short: as §1

[5] = binder concentration: 1:2,000 dilution
[6] = binder concentration: 1:10,000 dilution

Binder	peptide microarray binding signal ([1]; binder concentration: 50 nM)	peptide microarray binding signal ([1]; binder concentration: 500 nM)	peptide microarray binding signal ([2]; binder concentration: 10 nM)	peptide microarray binding signal ([2]; binder concentration: 100 nM)	peptide microarray binding signal [3, 5]	peptide microarray binding signal [3, 6]	peptide microarray binding signal [4, 5]	peptide microarray binding signal [4, 6]
B1	0.0176 ± 0.00024	0.0081 ± 0.00035	0.00203 ± 4.1e-05	0.00553 ± 0.00055	0.00145 ± 0.00015	0.00143 ± 2.4e-05	0.000272 ± 4.9e-06	0.000634
B2	0.00674 ± 0.0014	0.00957 ± 0.00063	0.003939 ± 2.1e-05	0.00893 ± 0.00084	0.000925 ± 2.1e-05	0.00171 ± 5.9e-05	0.000408 ± 1.2e-05	0.00121 ± 2.4e-05
B3	0.00931 ± 0.00023	0.00786 ± 0.00022	0.003103 ± 3e-05	0.00765 ± 0.00058	0.0006041 ± 5.8e-06	0.00217 ± 0.0002	0.000423 ± 8.2e-06	0.00104 ± 1.1e-05
B4	0.0116 ± 7.8e-05	0.00771 ± 0.00013	0.00322 ± 4.7e-05	0.00652 ± 0.00013	0.000736 ± 1.2e-05	0.001541 ± 1.5e-05	0.000483 ± 9.2e-06	0.00098
B5	0.021 ± 0.00023	0.0215 ± 0.001	0.00991 ± 0.00043	0.0252 ± 0.0029	0.0067 ± 0.0027	0.00702 ± 0.00034	0.00281 ± 0.0003	0.00357 ± 0.00017
B6	0.0252 ± 0.0022	0.0245 ± 0.0017	0.007579 ± 5.8e-05	0.0113 ± 0.0012	0.000831 ± 4.9e-05	0.00171 ± 4.3e-05	0.000483 ± 1.7e-05	0.001211 ± 1.2e-05
B7	0.0641 ± 0.057	0.0257 ± 0.0036	0.00621 ± 0.00023	0.0162 ± 0.0004	0.00157 ± 0.00018	0.00262	0.00131 ± 4.4e-05	0.00161 ± 3.1e-05
B8	0.0308 ± 0.012	0.0171 ± 0.0029	0.00734 ± 0.00017	0.0165 ± 0.00046	0.00255 ± 9.7e-05	0.00388 ± 0.00013	0.0019 ± 0.00012	0.00231 ± 7.5e-05
B9	0.01282 ± 3.1e-05	0.0114 ± 0.00065	0.00424 ± 5.8e-05	0.00935 ± 0.00021	0.000906 ± 2.4e-05	0.00148 ± 2.9e-05	0.000423 ± 8.2e-06	0.00075 ± 7.9e-06
B10	0.0304 ± 0.017	0.00833 ± 0.00045	0.00382 ± 0.00018	0.00397 ± 0.00022	0.00296 ± 0.001	0.0028 ± 0.00019	0.00106 ± 4.4e-05	0.00144 ± 5.7e-05
B11	0.0172 ± 0.00023	0.0103 ± 0.00048	0.00173 ± 2.1e-05	0.00567 ± 0.00041	0.00108 ± 6.8e-05	0.00097 ± 9.9e-06	0.000227 ± 4.1e-06	0.000577 ± 6.2e-06
B12	0.0194 ± 0.0011	0.00995 ± 0.00098	0.00394 ± 0.0003	0.00418 ± 0.00041	0.00274 ± 0.001	0.00337 ± 0.00036	0.00159 ± 8.6e-05	0.00167 ± 2.8e-05
B13	0.021 ± 0.0011	0.0189 ± 0.00097	0.00466 ± 0.00027	0.012 ± 0.00083	0.00136 ± 0.00038	0.00223 ± 7.3e-05	0.000906 ± 4.5e-05	0.00098
B14	0.0108 ± 0.0035	0.0104 ± 0.0011	0.00322 ± 4.7e-05	0.0121 ± 0.0049	0.000812 ± 4.4e-05	0.00137 ± 4.9e-05	0.000287 ± 1.1e-05	0.000865 ± 9e-06
B15	0.01737 ± 0.0001	0.00729 ± 0.00021	0.00203 ± 5.4e-05	0.00532 ± 0.00022	0.000755 ± 3e-05	0.000913 ± 1.6e-05	0.000121 ± 1.3e-06	0.000577 ± 6.2e-06
B16	0.0178 ± 0.00067	0.0125 ± 0.0019	0.00173 ± 3.7e-05	0.00439 ± 0.00016	0.00051 ± 1.5e-05	0.00097 ± 4e-05	0.000166 ± 1.8e-06	0.000404 ± 4.4e-06
B17	0.0207 ± 0.0013	0.00791 ± 0.00049	0.00233 ± 5.8e-05	0.00425 ± 7.2e-05	0.00132 ± 0.0003	0.000913 ± 1.6e-05	0.000257 ± 2.7e-06	0.00075 ± 1.6e-05
B18	0.0286 ± 0.0016	0.0273 ± 0.0012	0.011 ± 0.00034	0.0228 ± 0.00053	0.00236 ± 0.00025	0.00479 ± 0.00028	0.00335 ± 9.4e-05	0.002825 ± 2.4e-05
B19	0.0168 ± 0.00018	0.00757 ± 0.00056	0.00245 ± 5e-05	0.00822 ± 0.00024	0.000793 ± 1.2e-05	0.000799 ± 8.3e-06	0.000211 ± 4.5e-06	0.000634
B20	0.0196 ± 0.00022	0.0155 ± 0.00098	0.00585 ± 0.0006	0.0201 ± 0.0018	0.00196 ± 0.00038	0.00137 ± 4.9e-05	0.000317 ± 5.6e-06	0.00098
